HTT aggregate: reduces HttQ103-GFP aggregates in PC12 cells; 220,000 compounds, 1.1% hits; PC12 HttQ103-GFP aggregates, Acumen cytometry, 40 h; Potency, µM (doses to about 46.1 µM), for inactives: top-dose activity change, negative = inhibition, most hits filed as inhibitors; note: % is set by controls: 0 for no effect and ±100 for the full control effect; nearly all actives have a fitted effect of over 60% in size
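PC12 cells with ecdysone-inducible HTT exon1 Q103-GFP, induced by 100 nM tebufenozide, given compounds in a concentration series. GFP aggregates (1–25 um, 6 SD above background) counted in lysates by laser-scanning cytometry, 488 nm excitation.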
ATXN2 expr inh: inhibitors of ATXN2 expression; HEK-293 ATXN2-luciferase reporter, luminescence, 24 h; Potency, µM (highest dose often 57 µM), without a hit: at the highest dose activity change, negative = inhibition, most hits filed as inhibitors; 360,000 compounds, 0.72% hits; note: % is set by controls: 0 for no effect and ±100 for the full control effect; nearly all actives have a fitted effect of over 55% in size
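ATXN2-luciferase reporter cells (luciferase flanked by upstream and downstream ATXN2 gene portions) were treated 24 h at 37 °C with compounds at up to 57 uM. SteadyGlo luminescence gave expression; GF-AFC fluorescence gave viability.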
TGFb inhibitor: TGF-b pathway inhibition | HepG2 CAGA-GFP TGF-b/SMAD3 reporter, GFP fluorescence, 18 h; TGF-beta stimulated, 500 pg/mL final | Potency, µM (doses to about 46.1 µM), for the others: at the highest dose activity, negative = inhibition, actives largely listed as inhibitors | 410,000 compounds, 1.2% hits | AID 588855; note: % is set by controls: 0 for no effect and ±100 for the full control effect; nearly all actives have a fitted effect of over 65% in size
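First, reporter cells (HEPG2 CAGA-GFP) rested 2 h at 37 degrees C. Next, compounds were pinned in and TGF-beta added to 500 pg/mL final. After 18 h, GFP was imaged per cell and summed per well.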
S2 tox: reduces viability in counter-screen for ATXN expression inhibitors | S2 cells (HEK-293 line with an ATXN2-luciferase reporter) viability, CellTiter-Fluor protease fluorescence, 24 h | Potency, µM (doses to about 56.7 µM), actives largely listed as cytotoxic | 400,000 compounds, 0.49% hits; note: nearly all actives have a fitted effect of over 40% in size
HepG2 tox: HepG2 cytotoxicity, counter-screen for TGF-b inhibitors. HepG2 CAGA-GFP viability, ATP luminescence, 18 h. Potency, µM (series often up to 46.1 µM), inactives show at the highest dose activity change, negative = cytotoxicity, usual class: cytotoxic. 410,000 compounds, 0.76% hits
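CellTiter-Glo luminescence gave cytotoxicity after 18 hours at 37 degrees C. The cells were HepG2 CAGA-GFP in 1% FBS DMEM, stimulated with 500 pg/mL TGF-beta after compound addition. %Activity was normalised to no-cell wells (complete cell-killing) and DMSO (no toxicity), and curves were fitted and classified.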
HTT cytoprotect: cytoprotection in Huntington HTT-Q103 PC12 cell model; PC12 HTT-Q103 induced, cytoprotection, ATP luminescence, 40 h; Potency, µM (highest dose often 56.4 µM), without a hit: cytoprotection (ATP increase), usual class: activators; 230,000 compounds, 0.14% hits; note: % of control where 0% means no effect; nearly all actives have a fitted effect of over 45% in size
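PC12 cells with ecdysone-inducible HTT exon 1 Q103-GFP, induced with 100 nM tebufenozide and co-treated with library compounds in a dose series (1536-well, 1500 cells/well). Cytoprotection read as ATP content by ATPlite luminescence.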
Starred values were filed as active, the others as inactive; i = inactive; ? = inconclusive; . = no result given; ! = a repeat was not active; [ ] = remark or other dose. A selection: hits, their analogues and other compounds. The true share with any hit is near 2.8%. Calls come from the whole dose curve; as a rule, active = well fitted curve in the direction sought with a large enough effect; inconclusive = small, poorly fitted or top-dose-only effect, or another doubt; inactive = no such curve, though single readings can be large; an effect the other way counts as inactive or inconclusive. Potency is the fitted concentration of half-maximal effect.

SMILES	HTT aggregate	ATXN2 expr inh	TGFb inhibitor	S2 tox	HepG2 tox	HTT cytoprotect
C=C1CCN(C(Cc2ccccc2)C(=O)Nc2ccc(OC)cc2)S(=O)(=O)c2ccccc21 (stereo unspecified)	.	.	-7%	.	-7%	.
COc1ccc(C(CNC(=O)c2ccc(-c3ccccc3Cl)o2)N2CCCC2)cc1 (stereo unspecified)	.	.	?	.	11µM*	.
COc1ccc2nc(C)cc(N/N=C/c3ccc(F)cc3)c2c1	.	?	4µM*	?	5µM*	.
CN1CCN(C(=O)c2ccc(S(=O)(=O)N(C)c3ccccc3)cc2)CC1	.	.	0%	i	2%	.
CCNC(=S)NNC(=O)c1cc(-c2cccc(C)c2)nc2ccccc12	?	39%	-14%	i	-72%	-60%
O=[N+]([O-])c1ccc(S(=O)(=O)Cc2ccccc2)c2nonc12	.	.	.	.	.	7%[10 µM]
Cc1[nH]c2c(F)cccc2c1CC(=O)NCCN1Cc2ccccc2OC(C)C1 (stereo unspecified)	.	.	.	i	.	.
CC1(C)CC(=O)C(C(C#Cc2ccccc2)C2=C(O)CC(C)(C)CC2=O)=C(O)C1	15%	?	?	?	-50%	-19%
[O-][N+]12CCCc3cccc(c31)CCC2	.	.	-18%	.	-4%	.
CN(C(=O)/C=C/c1ccccc1)C1CCCCC1	.	36%	-11%	i	11µM*	.
CCCC(=O)Nc1ccccc1NC(=O)CN(C)S(=O)(=O)c1ccc(C)cc1	11%	4%	-7%	i	13µM*	19%[10 µM]
Cc1ccc(-n2cc(CNCCCn3cccn3)c(-c3cccc(C)c3)n2)cc1	-2%[9.22 µM]	32µM*	?	.	-99%	-8%[10 µM]
O=C(O)C(c1ccccc1)C1(O)CCC1 (stereo unspecified)	.	3%	-6%	i	-11%	.
O=[N+]([O-])c1ccc(N/N=C/c2cn(-c3ccccc3)nc2-c2ccccc2)cc1	3%	-2%	-6%	i	-37%	-48%
Cc1ccc(C)c(C(=O)N2CCC(c3nc4c(nnn4Cc4ccccc4)c(=O)[nH]3)CC2)c1	.	16%	11µM*	i	-9%	.
N=C(N)SCc1cn(-c2ccccc2)nc1-c1ccc(Br)cc1	-18%	?	?	?	11µM*	-2%
O=C(Nc1ccc(Cc2ccncc2)cc1)c1cccc([N+](=O)[O-])c1	12%	.	?	?	-23%	10%[10 µM]
COc1cccc(CNCCSc2nnnn2C)c1OCc1ccc(Cl)cc1Cl	.	-3%	?	i	-50%	.
COc1cc(/C=C2/SC(=S)NC2=O)ccc1OS(=O)(=O)c1ccc(C)cc1	?	-16%[11.3 µM]	16µM*	i	-16%	-2%[10 µM]
COc1ccc(CC(=O)Nc2nc3c(s2)CCCC3)cc1	.	.	0%	.	-11%	.
NC(=Nc1nc(-c2ccccn2)cc2ccccc12)c1ccccn1	.	0.32µM*	-62%	?	-60%	.
COc1ccc(-c2nc3c(c4c2C[C@H](c2ccccc2)OC4)CN(C(=O)c2cc(I)ccc2F)CC3)c(C)c1	.	.	.	.	.	14%[10 µM]
N#Cc1c(NC(=O)c2ccccc2Cl)n(Cc2ccccc2)c2nc3ccccc3nc12	?	-39%	7.9µM*	i	-27%	-18%[10 µM]
O=C(Nc1cn[nH]c1-c1nc2ccc(CN3CCOCC3)cc2[nH]1)NC1CC1	.	5.4µM*	.	.	.	.
COc1ccc(C2c3ccc4ccccc4c3Oc3ncn(CCCO)c(=N)c32)cc1OC (stereo unspecified)	-3%[9.22 µM]	?	11µM*	?	-120%	-15%[10 µM]
SMILES	HTT aggregate	ATXN2 expr inh	TGFb inhibitor	S2 tox	HepG2 tox	HTT cytoprotect
COc1ccc(-n2nc(C(=O)N3CCCCC3)c3ccccc3c2=O)cc1	2.8µM*	-4%	3%	i	4%	10%
COc1ccccc1-c1noc(CCCC(=O)N2CCOCC2)n1	-21%[9.22 µM]	.	1%	i	7%	-17%[10 µM]
NC(CSS(=O)(=O)O)=N[C@@H]1C[C@H]2CC[C@@H]1C2	.	.	.	.	.	4%[10 µM]
Cc1ccc(NC(=O)CN(C)C(=O)Cc2coc3cc(C)c(C)cc23)cc1	.	5%	2%	i	0%	.
O=C(NC1CCCCCC1)C1CCC(CNS(=O)(=O)c2cccc3cccnc23)CC1 (stereo unspecified)	.	.	3%	.	-23%	.
COc1cc(OC)c(OC)cc1/C=C/c1cc(C(=O)O)c2ccccc2n1	25%	.	7%	i	21%	-53%
Cc1ccccc1NC(=O)Nc1ccc(C(F)(F)F)cc1	11µM*	38%	-23%	i	-19%	-49%
FC(F)(F)c1cc(CCN2CCNC[C@H]2Cc2cccc3ccccc23)cc(C(F)(F)F)c1	.	?	?	40µM*	-104%	.
CCN1C/C(=C/c2ccc(N3CCOCC3)cc2)C(=O)/C(=C/c2ccc(N3CCOCC3)cc2)C1	29%	22µM*	7%	.	-40%	-2%[10 µM]
COc1ccc(CNC(=O)C2Cc3c(-c4ccccc4)ccnc3O2)cc1OC (stereo unspecified)	.	-2%	2%	i	5%	.
O=C(C[C@H]1C/C=C\C[C@H](NC(=O)OCC2c3ccccc3-c3ccccc32)C(=O)OC[C@H](Cc2ccccc2)NC1=O)N[C@H](CO)Cc1ccccc1	.	?	?	?	13µM*	.
Cc1ncc(-c2ccnc(Nc3ccc(S(C)(=O)=O)cc3)n2)n1C(C)C	.	3.4µM*	.	.	.	.
Cc1cc(C(=O)CSc2nnc(-c3ccccc3)n2Cc2ccc3c(c2)OCO3)c(C)n1C	10%	-12%	?	?	-10%	-23%[0.074 µM]
COC(=O)/C=C1\NC(=O)C(C)S1 (stereo unspecified)	10%	-38%	0.56µM*	?	-24%	-17%
C[C@@H]1COC(=O)[C@H](NC(=O)OCC2c3ccccc3-c3ccccc32)C/C=C\C[C@@H](CC(=O)N[C@@H](CO)Cc2ccccc2)C(=O)N1	.	6%	-23%	?	6%	.
COc1cc(-c2cnc3ccccc3c2)cc2c1OCCN(C(=O)Cn1nccc1C)C2	.	.	.	i	.	.
C=CCOC(=O)N[C@H](c1ccccc1)C(C(C)=O)C(C)=O	.	.	.	.	.	-12%
COC(=O)[C@H](C)N(Cc1ccc(Cl)c(Cl)c1)S(=O)(=O)CCN1CCN(c2ccccc2)CC1	.	-12%	11µM*	i	-7%	.
COc1ccc(SC[C@H](C)CN2CC[C@H](C(C)(C)C)CCC2=O)cc1	.	?	?	?	20µM*!	.

Bioassay records (PubChem)
